Screens from PubChem BioAssay.
In the library only some 7% were active in any assay of this set; here they are far more common.
PI5P4K alpha inh = inhibitors of human PI5P4K alpha | AID 652105 | max response, % | PI5P4Kalpha enzyme, ADP-Glo luminescence, 60 min; active compounds read low | 330,000 compounds, 1.2% hits; active = max response of -50% or lower; inconclusive = between -30% and -50%; inactive = -30% or higher; also: value at the top dose of about 77 µM; % is scaled to controls: 0 for no effect and ±100 for the full control effect
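Reactions run in 0.038 M HEPES pH 7.4, 0.28 mM EGTA, 0.1% CHAPS and 5% DMSO, with PI5P4Kalpha, substrate, compound and 5 microM ATP final, one hour at room temperature. Readout is ADP-Glo luminescence.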
JMJD2A Tudor inh = inhibitors of human JMJD2A Tudor domain | O75164 | AlphaScreen JMJD2A-Tudor / H3K4me3 peptide binding | Potency, µM (doses to about 114 µM), without a hit: top-dose activity change, negative = inhibition, most hits filed as inhibitors | 390,000 compounds, 4.4% hits | AID 504339; also: potency is read from the fitted curve at half-maximal effect; % is scaled to controls: 0 for no effect and ±100 for the full control effect; nearly all actives have a fitted effect of over 50% in size
Target sequence (O75164 whole entry, looked up, the tested form may be a part): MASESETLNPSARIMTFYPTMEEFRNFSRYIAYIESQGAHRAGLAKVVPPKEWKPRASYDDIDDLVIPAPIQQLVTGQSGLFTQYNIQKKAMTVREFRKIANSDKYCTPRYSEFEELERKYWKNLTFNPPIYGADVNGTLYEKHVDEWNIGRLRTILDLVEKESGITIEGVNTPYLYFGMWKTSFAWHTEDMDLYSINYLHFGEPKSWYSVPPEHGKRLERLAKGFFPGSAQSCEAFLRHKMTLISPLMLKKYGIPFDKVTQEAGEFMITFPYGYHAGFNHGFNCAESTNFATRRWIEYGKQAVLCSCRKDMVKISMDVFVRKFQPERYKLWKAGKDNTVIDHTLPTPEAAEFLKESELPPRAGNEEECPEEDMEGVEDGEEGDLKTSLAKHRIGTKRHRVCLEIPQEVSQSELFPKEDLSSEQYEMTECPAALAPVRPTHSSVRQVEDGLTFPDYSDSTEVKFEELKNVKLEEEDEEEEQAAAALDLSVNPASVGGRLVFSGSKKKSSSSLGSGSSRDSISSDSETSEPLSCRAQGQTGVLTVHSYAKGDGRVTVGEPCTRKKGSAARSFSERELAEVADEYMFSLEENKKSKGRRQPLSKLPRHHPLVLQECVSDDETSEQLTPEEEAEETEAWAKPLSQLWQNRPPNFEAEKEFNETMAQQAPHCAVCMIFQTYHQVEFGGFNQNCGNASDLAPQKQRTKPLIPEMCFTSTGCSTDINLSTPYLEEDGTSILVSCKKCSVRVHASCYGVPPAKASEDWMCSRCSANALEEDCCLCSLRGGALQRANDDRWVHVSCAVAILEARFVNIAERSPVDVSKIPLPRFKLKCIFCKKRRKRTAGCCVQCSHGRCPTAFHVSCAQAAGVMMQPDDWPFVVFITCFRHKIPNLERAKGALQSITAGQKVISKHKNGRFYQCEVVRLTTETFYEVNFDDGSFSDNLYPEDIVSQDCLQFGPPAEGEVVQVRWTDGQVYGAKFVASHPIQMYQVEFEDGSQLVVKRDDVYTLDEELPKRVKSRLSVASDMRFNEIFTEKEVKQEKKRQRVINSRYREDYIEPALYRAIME
BAZ2B inh = inhibitors of human BAZ2B bromodomain; AlphaScreen BAZ2B-H3K14Ac peptide displacement; Potency, µM (top dose mostly 114 µM), for the others: top-dose activity change, negative = inhibition, hits mostly inhibitors; 360,000 compounds, 4.4% hits; AID 504333; also: potency is read from the fitted curve at half-maximal effect; % is scaled to controls: 0 for no effect and ±100 for the full control effect; nearly all actives have a fitted effect of over 60% in size
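Compounds, titrated to a top concentration of 110 uM, were incubated 30 min at room temperature with preformed BAZ2B/acetyl-K14 H3 peptide complex (50 nM each). Proximity signal was measured by AlphaScreen after 20 min with beads.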
PLK1 PBD inh = blocks phosphopeptide binding to human PLK1 polo-box domain. P53350. Plk1 PBD binding of FITC phosphopeptide, fluorescence polarization. Potency, µM, for the others: max response, negative = inhibition, most hits filed as inhibitors. 360,000 compounds, 2.8% hits. AID 720504; also: potency is read from the fitted curve at half-maximal effect; series mostly up to about 57 µM; % is scaled to controls: 0 for no effect and ±100 for the full control effect; nearly all actives have a fitted effect of over 65% in size
HP1b chromo inh = blocks HP1-beta chromodomain binding to methylated histone tails | P83916 | AlphaScreen HP1-beta / biotin-H3K9me3 peptide binding | Potency, µM (doses to about 114 µM), for inactives: at the highest dose activity change, negative = inhibition, hits mostly inhibitors | 390,000 compounds, 0.56% hits; also: potency is read from the fitted curve at half-maximal effect; nearly all actives have a fitted effect of over 70% in size
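HP1-beta protein (50 nM final) preincubated 30 min at room temperature with biotinylated H3(1-18)K9me3 peptide (50 nM) in PBS pH 7.4, 0.01% Tween-20, then compound added for 30 min. AlphaScreen streptavidin donor/nickel chelate acceptor beads (10 ug/mL final), 30 min dark, luminescence read.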
GCN5L2 inh = blocks human GCN5L2 histone acetyltransferase. GCN5L2 HAT assay, ThioGlo1 CoA-SH fluorescence. Potency, µM (highest dose often 58.9 µM), without a hit: at the highest dose activity change, negative = inhibition, actives largely listed as inhibitors. 390,000 compounds, 0.21% hits; also: potency is read from the fitted curve at half-maximal effect; % is scaled to controls: 0 for no effect and ±100 for the full control effect
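Free CoA generated was detected with ThioGlo1 (50uM) fluorescence at Ex340nm/Em540nm, read immediately and after 20 min at room temperature. Enzyme, 20 nM in HEPES pH 7.5 buffer, saw compounds 15 min before adding 75uM H3(1-25) peptide and 70uM acetyl-CoA.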
An asterisk follows results filed as active; ? = inconclusive; . = no result given; [ ] = dose if it differs, or a comment. Unless noted, calls follow the shape of the dose curve; as a rule, active = well fitted curve in the direction sought with a large enough effect; inconclusive = small, poorly fitted or top-dose-only effect, or another doubt; inactive = no such curve, though single readings can be large; an effect the other way counts as inactive or inconclusive.

SMILES	PI5P4K alpha inh	JMJD2A Tudor inh	BAZ2B inh	PLK1 PBD inh	HP1b chromo inh	GCN5L2 inh
CC/C(=N\NC(=S)Nc1cccc(C)c1)c1ccccc1	4	50µM*	?	-21%	?	-3%
CC(=O)NC(c1ccc(N(C)C)cc1)c1cc(Cl)c2cccnc2c1O (stereo not drawn)	-23	.	.	-4%	.	.
O=S(=O)(NCCN1CCOCC1)c1ccc(F)c(Cl)c1	?	14µM*	-2%	3.4µM*	11%	-27%
CCC(C)NC(=O)CCn1c(-c2ccccc2)cc(C(C)=O)c1C (stereo not drawn)	-8	2%[57.1 µM]	50µM*	-13%	19%	-5%
Cc1ccccc1NC(=O)c1ccc2ccccc2c1	1	-9%	-5%	-4%	14%	-3%
Cc1cccc(-n2ccnc2SCC(=O)Nc2cc(C)on2)c1	4	-36%[11.4 µM]	-11%	27µM*	-16%	-1%
COc1ccc(N2CCN(CCCNC(=O)C3(S(=O)(=O)c4ccc(Cl)cc4)CC3)CC2)cc1	-7	50µM*	?	-2%	?	-3%
O=C(/C(=C/O)N=Nc1ccccc1)c1ccncc1	-17	?	?	-6%	-15%	-5%
COc1ccc(Cl)cc1NC(=O)Cn1c(C)csc1=O	-9	-5%	-1%	-3%	16%	-3%
CN(C)c1ccc(NC(=O)CCn2c(=S)oc3ccccc32)cc1	-3	?	25µM*	-15%	-2%	2%
CCOC(=O)Cn1c(=O)n(C2CCCCC2)c2nc(-c3ccc(Cl)cc3)nc(C(N)=O)c21	.	4%	3%	.	32%[57 µM]	4%
Cc1cc(Br)cn2c(Cc3ccsc3)c(-c3ccc(F)cc3)nc12	-4	.	.	?	.	.
Cc1ccc(-n2nc(C)c(/C=N/n3c(C)n[nH]c3=S)c2Cl)cc1	-7	-20%	7%	-8%	30%	-9%
Cc1ccc(N2CCN(c3nc4ccc(C)cc4n4nnnc34)CC2)c(C)c1	.	20%	3%	.	80%	-3%
COc1cccc(-c2nccc(NCc3cccnc3)n2)c1	.	.	.	.	.	-12%
CC(=O)Oc1ccc(N(C(C)=O)S(=O)(=O)c2ccccc2)c2ccccc12	3	.	.	-2%	.	.
CC(=O)c1cccc(OCC(=O)NC2CCCCCC2)c1	6	2%	-2%	2%	41%	1%
Cc1ccc(S(=O)(=O)Nc2cc3c(C(=O)O)c(C)oc3c3ccccc23)c(C)c1	-22	?	50µM*	?	?	-12%
Cc1ccc(Cl)cc1-c1ccc(C=Nc2ccc(N3CCOCC3)cc2)o1	2	35µM*	28µM*	-3%	?	-5%
Cc1nc(SC2C=CS(=O)(=O)C2)n[nH]1 (stereo not drawn)	.	56µM*	?	-5%	8%	-4%
COc1ccc(OC)c(S(=O)(=O)N2CCC(NC(=O)c3ccccc3)CC2)c1	2	-8%	11%	-8%	28%	2%
COc1cc(F)c(S(=O)(=O)N2CCN(S(=O)(=O)c3ccc(NC(C)=O)cc3)CC2)c(F)c1	.	-19%	.	.	.	.
CC1CCc2c(sc(NC(=O)CCC(=O)O)c2C(=O)NC2CC2)C1 (stereo not drawn)	-26	?	-36%	5.3µM*	?	-15%
Cc1cccc(OCC(=O)N/N=C\c2cccn2C)c1C	2	-15%	?	-18%	2%	-6%
Cn1cnnc1SCC(=O)N1c2ccccc2-c2c(ssc2=S)C1(C)C	.	.	-2%	.	.	-2%
SMILES	PI5P4K alpha inh	JMJD2A Tudor inh	BAZ2B inh	PLK1 PBD inh	HP1b chromo inh	GCN5L2 inh
O=C(COC(=O)c1ccc(NS(=O)(=O)c2cccs2)cc1)Nc1nc2c(F)c(F)c(F)cc2s1	-90*	-30%	?	-25%	-8%	-13%
Cc1ccc(NC(=O)c2cc3ccccc3cc2O)cc1	0	-13%	-17%	3%	23%	-2%
Nc1c2c(nc3ccccc13)CCC2	9	-22%	-5%	-7%	24%	1%
CCOC(=O)c1cccc(NC(=O)c2cc(S(=O)(=O)N3CCCC3)cn2C)c1	.	-11%	1%	.	7%	4%
CSc1ccccc1OCc1cc(C(=O)NCCc2ccco2)no1	-10	-9%	0%	3%	8%	-6%
CC(=O)Nc1ccc(C2=NOC(C)(C)C(=O)N2Cc2cccc(C#N)c2)cc1	1	.	.	3%	.	.
O=C(CSc1nnc(-c2ccc(C(F)(F)F)cn2)o1)Nc1ccccc1Cl	0	20µM*	18µM*	-11%	50%	-9%
COc1cc(CN2CCN(S(=O)(=O)c3ccccc3)CC2)cc(OC)c1OC	0	20µM*	?	-4%	?	-1%
COc1ccc(N2CCN(C(c3ccc(F)cc3)c3sc4nc(-c5ccco5)nn4c3O)CC2)cc1 (stereo not drawn)	.	?	40µM*	.	?	-2%
CCOc1ccc(CCNC(=O)C2CC(C)=CCC2C(=O)O)cc1OCC (stereo not drawn)	3	25µM*	50µM*	?	?	4%
Cc1cccc(-n2cc[nH]c2=S)c1C	-6	40µM*	-6%	-21%	35%	-5%
c1ccc(CCn2cccc2)nc1	1	-25%	.	-1%	1%	.
CNC(=O)c1[nH]cnc1C(=O)N[C@@H](C)C(=O)OC(C)(C)C	-1	-34%	-24%	-10%	13%	-8%
COc1ccc(CC(=O)Nc2ccc(-c3nc4ccccc4s3)c(C)c2)cc1OC	.	-12%	-4%	.	21%	-5%
COc1ccc(NC(=O)COC(=O)c2cc3c(s2)CCC3)cc1	?	?	79µM*	-20%	?	-20%
C#CCOCCOCCOCCNc1nc(N2CCN(C(=O)CCCCCCCCCCNC(=O)[C@@H](CCC(=O)O)n3cc(CCCCCN)nn3)CC2)nc(N2CCN(C(=O)CCCCCCCCCCNC(=O)[C@H](CO)n3cc(CCCSC)nn3)CC2)n1	-2	45µM*	?	?	28%	-4%
O=C1NC(=S)S/C1=C\c1cc2ccccc2nc1N1CCCCC1	-21	45µM*	-33%	11µM*	-17%	-4%
CCCc1ccc(OCC(=O)Nc2scc(-c3cccs3)c2C(=O)OC)cc1	.	-3%	7%	.	1%	?
